For experiment [1], the system named is XIP peptide (Xip251-270) binding. Kind of experiment: XIP fragment 251-270 binding compounds – biochemical, small-molecule microarray, fluorescence 635/667 nm, 0.1 µg/mL protein, primary screen (AID 1182). As to conditions: fluorescent protein binding, 635 nm, higher = more signal, called active from +8 up or from −8 down.
Another experiment deals with XIP peptide (Xip251-270). Kind of experiment: compounds binding XIP fragment 251-270 – biochemical, small-molecule microarray, fluorescence 635/667 nm, 0.5 µg/mL protein, primary screen (AID 1183). The settings on record: fluorescence 635 nm, higher = more signal.
Experiment [2] can be described thus: blood-stage malaria parasite viability loss – strain 3D7, DAPI fluorescence, 100 nL, primary screen (AID 1184).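 Note: parasites grown inside human red blood cells in medium with human serum.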 The settings on record: P. falciparum 3D7 growth, 3 d, higher = more signal.
In experiment [3] the target is Homeobox protein Hox-A13 (Mus musculus) (UniProt Q62424). Kind of experiment: disruptors of Hoxa13 oligonucleotide interaction – biochemical, fluorescence polarization, labeled oligonucleotide, primary screen (AID 1185). As to conditions: Hoxa13:DNA binding, 15 min, higher = more signal, called active from +8 up or from −8 down.
A short description of experiment [4]: blockers of DNA damage checkpoint Chk1 activation – imaging, HeLa, hydroxyurea, phospho-Chk1 antibody, percent positive cells, primary screen (AID 1186). As to conditions: hydroxyurea-induced phospho-Chk1 immunofluorescence imaging, higher = more signal.
The nature of experiment [5]: blockers of DNA damage checkpoint Chk1 activation – imaging, HeLa, hydroxyurea, phospho-Chk1 nuclear intensity, primary screen (AID 1187). The settings on record: hydroxyurea-induced phospho-Chk1 immunofluorescence imaging, higher = more signal.

Calls of active or inactive are those of the source. Unless noted, the rule behind the calls is not given here.

Homeobox protein Hox-A13 (Mus musculus), sequence (Q62424 whole entry, looked up): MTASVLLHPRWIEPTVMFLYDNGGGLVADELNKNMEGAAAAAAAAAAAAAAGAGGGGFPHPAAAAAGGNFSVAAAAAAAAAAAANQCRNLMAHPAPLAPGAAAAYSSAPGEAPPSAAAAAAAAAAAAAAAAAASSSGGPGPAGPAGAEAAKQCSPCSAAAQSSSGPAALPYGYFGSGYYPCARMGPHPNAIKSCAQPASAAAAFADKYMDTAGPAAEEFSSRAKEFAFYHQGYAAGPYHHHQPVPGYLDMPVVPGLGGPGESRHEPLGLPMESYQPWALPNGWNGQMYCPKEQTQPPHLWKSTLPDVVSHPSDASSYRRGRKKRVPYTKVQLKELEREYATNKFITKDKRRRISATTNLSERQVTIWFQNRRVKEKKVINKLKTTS

For `NCCCCCNC(=O)[C@@H]1C[C@@H]2C(=O)N[C@@H](Cc3ccccc3)C(=O)N2[C@@H]1c1ccc(O)cc1`, the values for the composite z-score (in experiment [1]; with XIP peptide (Xip251-270)) were 0.632 (inactive) and 0.549, respectively. Also, the z-score is 1.35 in experiment [2], -1.87 (inactive) in experiment [3], 0.296 (inactive) in experiment [4] and 0.204 (inactive) in experiment [5].
On to `C#C[C@H](O[Si](C#Cc1ccc(Oc2ccccc2)cc1)(C(C)C)C(C)C)c1ccccc1`, for which the composite z-score was 0.359 (inactive) in experiment [1] and -0.418 in the experiment with XIP peptide (Xip251-270). Further, the z-score is -1 in experiment [2], -1.04 (inactive) in experiment [3], 0.179 (inactive) in experiment [4] and -0.049 (inactive) in experiment [5].
In the case of `C=C(COC)/C(=C/C[C@@H](OC(C)=O)c1ccc(OCCO)cc1)c1cnc2ccccc2c1`, the composite z-score in experiment [1] is -0.263 (inactive); with XIP peptide (Xip251-270) it was 0.554. The z-score in experiment [2] is -3.23; in experiment [3], -6.01 (inactive); in experiment [4] it was 0.136 (inactive); in experiment [5], -0.201 (inactive).
Consider `O=C1N(Cc2ccccc2)c2ccccc2[C@@H]2OC(c3ccc(OCCCO)cc3)=N[C@]12CCS(=O)(=O)c1ccccc1`, for which the results for the composite z-score (in experiment [1]; in the experiment with XIP peptide (Xip251-270)) were 0.7 (inactive) and 0.677, respectively. The z-score in experiment [2] is -2.13; in experiment [3], 1.28 (inactive); in experiment [4] it was -0.413 (inactive); in experiment [5] it was -0.77 (inactive).
As for `CN1C(=O)C2C=CC(C(O)C#Cc3ccccc3)N(N3CCCCC3)C2C1=O` (stereo not given), the composite z-score in experiment [1] was 1.34 (inactive); with XIP peptide (Xip251-270), 0.84. In addition, the z-score in experiment [2] is -0.254; in experiment [3], -4.72 (inactive); in experiment [4], -0.699 (inactive); in experiment [5], -0.674 (inactive).
Turning to `CC(C)CNC(=O)[C@@]1(Cc2ccccc2I)c2ccccc2C(=O)N(C2CCCCC2)[C@H]1c1ccc(CO)cc1`, the composite z-score in experiment [1] was 2.15 (inactive); in the experiment on XIP peptide (Xip251-270), 0.696. In addition, the z-score was -1.15 in experiment [2], -3.77 (inactive) in experiment [3], 0.145 (inactive) in experiment [4] and -0.0021 (inactive) in experiment [5].
Turning to `COC(=O)[C@@]1(Cc2ccccc2)[C@H]2c3cc(C(=O)N(C)C)n(Cc4ccsc4Br)c3C[C@H]2CN1C(=O)c1ccccc1`, the composite z-score in experiment [1] was 0.274 (inactive); in the experiment on XIP peptide (Xip251-270) it was 0.116. The z-score was -1.51 in experiment [2], -4.23 (inactive) in experiment [3], 0.567 (inactive) in experiment [4] and 0.0591 (inactive) in experiment [5].
Consider `Oc1ccc2cc[n+](Cc3sc4ccccc4c3Cl)cc2c1`, for which the figures for the composite z-score (in experiment [1]; with XIP peptide (Xip251-270)) were 0.558 (inactive) and 0.904, respectively. Besides, the z-score was -1.11 in experiment [2], -4.76 (inactive) in experiment [3], -0.0224 (inactive) in experiment [4] and -0.106 (inactive) in experiment [5].
As to `COCCOC(=O)N1C(=O)[C@@]2(c3cc(C#Cc4ccc(OC)cc4)ccc31)[C@H](c1ccc(OCCO)cc1)N1[C@H](c3ccccc3)[C@H](c3ccccc3)OC(=O)[C@H]1[C@@H]2C(=O)N1CCN(c2ncccn2)CC1`, the composite z-score in experiment [1] was 0.0039 (inactive); with XIP peptide (Xip251-270) it was 0.695. Further, the z-score was -1.84 in experiment [2], 0.99 (inactive) in experiment [3], 0.13 (inactive) in experiment [4] and 0.436 (inactive) in experiment [5].
With `NCCCCCCNC(=O)[C@@H]1C[C@@H]2C(=O)NCC(=O)N2[C@@H]1c1ccc(O)cc1`, the composite z-score in experiment [1] is -0.0092 (inactive); with XIP peptide (Xip251-270), 0.755. In addition, the z-score in experiment [2] was -0.634; in experiment [3], -1.98 (inactive); in experiment [4] it was 0.563 (inactive); in experiment [5], 0.457 (inactive).
In the case of `CC1CC/C=C\[C@H]2OC34C=CCN(C(C)(C)C)C(=O)[C@H]3N(C(C)CO)C(=O)[C@@H]4C2C(=O)O1` (stereo not given in full), the figures for the composite z-score (in experiment [1]; with XIP peptide (Xip251-270)) were -0.323 (inactive) and -1.08, respectively. The z-score was 0.0549 in experiment [2], -5.51 (inactive) in experiment [3], 0.714 (inactive) in experiment [4] and -0.0558 (inactive) in experiment [5].
On to `COc1cc2c(cc1OC)CN(C(=O)[C@@H]1[C@H]3C(=O)O[C@H](c4ccccc4)[C@H](c4ccccc4)N3[C@H](c3ccccc3OCCO)[C@@]13C(=O)Nc1ccc(C#CCCO)cc13)CC2`, for which the figures for the composite z-score (in experiment [1]; in the experiment with XIP peptide (Xip251-270)) were 2.75 (inactive) and 0.827, respectively. In addition, the z-score in experiment [2] was -2.18; in experiment [3], 3.45 (inactive); in experiment [4], 0.14 (inactive); in experiment [5] it was 0.598 (inactive).
Take `CC1(C)C2C=C(C(O)C3C=CC4C(=O)NC(=O)C4N3Nc3ccc(Cl)cc3Cl)C[C@@H]1C2` (stereo not given in full): the composite z-score in experiment [1] was 1.15 (inactive); in the experiment with XIP peptide (Xip251-270) it was 0.231. In addition, the z-score is 0.665 in experiment [2], -4.45 (inactive) in experiment [3], 0.955 (inactive) in experiment [4] and 0.327 (inactive) in experiment [5].
As for `COC(=O)[C@H](Cc1ccccc1)N1CC2=C[C@@H](C3CC3)n3c(=O)n(C)c(=O)n3[C@H]2[C@@H]1[C@@H](O)Cc1ccccc1`, the values for the composite z-score (in experiment [1]; with XIP peptide (Xip251-270)) were 0.475 (inactive) and 0.259, respectively. Besides, the z-score in experiment [2] is -0.863; in experiment [3], -7.37 (inactive); in experiment [4], 0.183 (inactive); in experiment [5], 1.5 (inactive).
As for `CC(C)[Si](C#Cc1ccc(Oc2ccccc2)cc1)(O[Si](C#Cc1ccc(Oc2ccccc2)cc1)(C(C)C)C(C)C)C(C)C`, the figures for the composite z-score (in experiment [1]; in the experiment on XIP peptide (Xip251-270)) were 0.467 (inactive) and -0.0968, respectively. In addition, the z-score in experiment [2] is -1.37; in experiment [3], -2.37 (inactive); in experiment [4] it was -1.01 (inactive); in experiment [5], -0.556 (inactive).
As for `COc1ccc(C#Cc2ccc3c(c2)[C@]2(C(=O)N3)[C@H](C(=O)NC[C@H](O)c3ccccc3)[C@H]3C(=O)O[C@H](c4ccccc4)[C@H](c4ccccc4)N3[C@@H]2c2ccc(O)cc2)cc1`, the composite z-score in experiment [1] was 0.627 (inactive); with XIP peptide (Xip251-270), 0.624. In addition, the z-score in experiment [2] is -0.0029; in experiment [3] it was -0.752 (inactive); in experiment [4], -0.371 (inactive); in experiment [5] it was -0.628 (inactive).
Consider `CC(C)NC(=O)[C@@]1(C)c2ccccc2C(=O)N(Cc2cc(C(F)(F)F)cc(C(F)(F)F)c2)[C@H]1c1ccc(CO)cc1`, for which the composite z-score in experiment [1] was 0.281 (inactive); in the experiment with XIP peptide (Xip251-270) it was 0.427. For the same compound, the z-score in experiment [2] was -1.54; in experiment [3], -3.76 (inactive); in experiment [4] it was -0.281 (inactive); in experiment [5], -0.197 (inactive).
With `O=C1NC(=O)C2C1C=CC(C(O)c1cccs1)N2Nc1ccc(Cl)cc1Cl` (stereo not given), the composite z-score is 0.228 (inactive) in experiment [1] and 0.554 with XIP peptide (Xip251-270). Besides, the z-score is -0.335 in experiment [2], -4.05 (inactive) in experiment [3], -0.266 (inactive) in experiment [4] and -0.45 (inactive) in experiment [5].
Take `C=C(CCCC)/C(=C/C[C@@H](OC(=O)c1ccncc1)c1ccc(OCCO)cc1)c1cc(C(=O)OC)ccc1OC`: the composite z-score in experiment [1] is 0.35 (inactive); in the experiment on XIP peptide (Xip251-270), 0.565. The z-score in experiment [2] is -2.8; in experiment [3], -3.62 (inactive); in experiment [4], -0.377 (inactive); in experiment [5], 0.106 (inactive).
Take `C=CCOC(=O)[C@@H]1[C@H]2C(=O)O[C@H](c3ccccc3)[C@H](c3ccccc3)N2[C@H](c2ccc(OCCOC(=O)[C@@H]3C[C@@H]4C(=O)NCC(=O)N4[C@@H]3c3ccc(O)cc3)cc2)[C@@]12C(=O)Nc1ccc(I)cc12`: the composite z-score was 0.549 (inactive) in experiment [1] and 0.849 in the experiment on XIP peptide (Xip251-270). Further, the z-score in experiment [2] is -1.77; in experiment [3] it was -0.29 (inactive); in experiment [4] it was 0.273 (inactive); in experiment [5], 0.702 (inactive).
`COC(=O)[C@@]1(Cc2ccccc2)[C@H]2c3cc(C(=O)N4CCCC4)n(Cc4ccc(S(C)(=O)=O)cc4)c3C[C@H]2CN1C(=O)c1ccccc1`: the values for the composite z-score (in experiment [1]; in the experiment with XIP peptide (Xip251-270)) were 0.478 (inactive) and 0.215, respectively. Also, the z-score in experiment [2] is -1.5; in experiment [3], -4.67 (inactive); in experiment [4] it was 0.267 (inactive); in experiment [5], -0.364 (inactive).
With `O=C(c1ccccc1)N1C(=O)[C@@]2(Cc3ccccc31)N=C(c1ccc(OCCCO)cc1)O[C@H]2c1ccccc1`, the composite z-score in experiment [1] was 1.68 (inactive); with XIP peptide (Xip251-270), 0.841. The z-score is -2.09 in experiment [2], -5.9 (inactive) in experiment [3], 0.0794 (inactive) in experiment [4] and 0.255 (inactive) in experiment [5].
Regarding `CC1(C)[C@@H]2CC(C(O)C3C=CC4C(=O)N(c5ccccc5)C(=O)C4N3Nc3ccc([N+](=O)[O-])cc3)=C[C@H]1C2` (stereo not given in full), the results for the composite z-score (in experiment [1]; in the experiment with XIP peptide (Xip251-270)) were 0.19 (inactive) and 0.797, respectively. For the same compound, the z-score in experiment [2] is -0.545; in experiment [3], -2.94 (inactive); in experiment [4], 0.0793 (inactive); in experiment [5], -0.261 (inactive).
Consider `CCN(CC)c1ccc(N2CC=CC34O[C@@H]5C=CCCOC(=O)C5[C@H]3C(=O)N(CCCCCCO)[C@@H]4C2=O)cc1` (stereo not given in full), for which the composite z-score was 0.0059 (inactive) in experiment [1] and 0.375 in the experiment with XIP peptide (Xip251-270). Also, the z-score in experiment [2] is -0.459; in experiment [3] it was -5.73 (inactive); in experiment [4], -0.43 (inactive); in experiment [5], 0.419 (inactive).
`COc1ccc([Si](C)(C)[C@H]2[C@H](CC(=O)N3Cc4ccccc4C[C@H]3CO)O[C@@]3(C(=O)N(Cc4cccc(N5CCC5=O)c4)c4ccccc43)[C@@H]2C)cc1`: the composite z-score in experiment [1] is 0.177 (inactive); in the experiment with XIP peptide (Xip251-270), 0.719. The z-score in experiment [2] was -2.33; in experiment [3] it was -2.97 (inactive); in experiment [4], -0.227 (inactive); in experiment [5], -0.0325 (inactive).

The record behind these values is PubChem BioAssay.
